# FMDV antiviral – foot and mouth disease virus antiviral activity; FMDV antiviral cell-based qHTS; Potency, µM (series often up to 57.9 µM), for inactives: at the highest dose activity change, negative = inhibition, actives largely listed as inhibitors; 410,000 compounds, 1.2% hits; calls by dose curve; tested in HEK293T cells; further: read-out not given here; potency means the concentration at half of the fitted maximal effect; nearly all actives have a fitted effect of over 45% in size
# HCV inh – inhibitors of hepatitis C virus infection | Huh7.5.1 HCVcc-Cre infection, luciferase reporter, 44 h | Potency, µM (series often up to 41.8 µM), without a hit: at the highest dose activity change, negative = inhibition, usual class: inhibitors | 340,000 compounds, 3.4% hits; active means well fitted inhibition curve with a large enough effect; inconclusive means small, poorly fitted or top-dose-only effect, or another doubt; inactive means no such curve, though single readings can be large or run the other way; further: potency means the concentration at half of the fitted maximal effect
#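 Seed cells (1,000/well) for 4 h; treat with compound and infect with HCVcc-Cre, moi about 0.5. Incubate 44 h, then detect luciferase activity.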
# Vaccinia Venus – vaccinia inhibition (Venus reporter) | Vaccinia virus Venus reporter expression, fluorescence | Potency, µM (highest dose often 36.5 µM), for inactives: top-dose activity change, negative = inhibition, most hits filed as inhibitors | 330,000 compounds, 0.46% hits | AID 720580; calls by dose curve; tested in A549 cells; further: potency means the concentration at half of the fitted maximal effect; nearly all actives have a fitted effect of over 30% in size
# HCMV inh – inhibitors of human cytomegalovirus; activity change, negative = inhibition, % at 57.5 µM; 410,000 compounds, 4.5% hits; HFF cells, HCMV-luciferase reporter, 72 h; hits give low values; in the data active means activity change below about -60%; inconclusive means no clear call, values can overlap the other calls; inactive means above about -39%
#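 Two-dose cell screen: HFF monolayers treated with compounds and infected with luciferase-expressing HCMV at 1 PFU/cell, 72 h at 37C, then lysed for luciferase measurement.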
# VACV mCherry inh – vaccinia inhibition (mCherry reporter). Potency, µM (titrated, usually from 36.5 µM), for inactives: top-dose activity change, negative = inhibition, usual class: inhibitors. 310,000 compounds, 0.63% hits. Vaccinia virus mCherry reporter infection, fluorescence. AID 720579; calls by dose curve; tested in A549 cells; further: potency means the concentration at half of the fitted maximal effect; nearly all actives have a fitted effect of over 35% in size
# Numbers without * were called inactive; i = inactive; ? = inconclusive; . = no result given. Rows were chosen to be rich in hits. Some 7.3% of all compounds tested hit in one or more screens of this group. On the % scale 0 is the no-effect control and ±100 the full control effect.
SMILES,FMDV antiviral,HCV inh,Vaccinia Venus,HCMV inh,VACV mCherry inh
CCOc1ccc(C(=O)Nc2ccc3nc(SCC(=O)N4CCc5ccccc54)sc3c2)cc1,3%,.,-29%,-1,-5%
Cc1ccc(S(=O)(=O)CCSc2n[nH]c(=O)n2-c2ccccc2)cc1,-25%,?,2µM*,?,2µM*
CC(C)(C)OC(=O)NCCCCCNC(=O)c1[nH]cnc1C(=O)Nc1ccccc1,-29%,-1%,-30%,26,?
CCOC(=O)c1sc(N(Cc2ccccc2)C(=O)CCl)nc1C,?,18µM*,-12%,-25,-21%
Cc1ccc(C(=O)C[n+]2cc(-c3ccc(C)cc3)n3c2CCCCC3)cc1,10µM*,?,-24%,-102*,-12%
COCCc1nn2c(=O)cc(COC(=O)C(c3ccccc3)c3ccccc3)nc2s1,?,.,-11%,7,-19%
Cc1ccc(C(=O)N2CCN(c3ccc(F)cc3)CC2)cc1S(=O)(=O)N1CCCCC1,?,.,-16%,-84*,?
CCOC(=O)C1C(C(=O)OC)=C(C(=O)OC)c2ccccc2N1S(=O)(=O)C(F)(F)F (stereo unspecified),-5%,?,0%,23,-3%
COc1ccc(C(C)NC(=O)c2ccccc2)cc1 (stereo unspecified),.,26%,-13%,-25,i
N#C/C(=C/c1ccco1)C(N)=S,-4%,8%,-17%,-4,i
CCOC(=O)c1c(NC(=S)NC(=O)c2ccc(Cn3cc(Cl)cn3)o2)sc2c1CCC(C)C2 (stereo unspecified),17%,?,28µM*,-71*,20µM*
CCc1c(C)nc2ncnn2c1N1CCC(C(=O)Nc2ccc(C)cc2)CC1,-24%,?,-28%,-86*,-10%
CCC(C)NC(=S)Nc1ccc2nc(N3CCOCC3)cc(C)c2c1 (stereo unspecified),3%,11µM*,.,?,.
O=C(Nc1ccc(C(=O)OCc2cc(=O)n3nc(C4CC4)sc3n2)cc1)c1cccc(F)c1,0%,.,6%,14,-8%
COc1ccc(C(=O)N/C(N)=N/c2nc3ccccc3o2)cc1,-2%,?,?,11,?
Cc1ccc(C(=O)Nc2ccccc2-c2ccccc2)o1,0%,9%,-23%,-67*,.
CCOCCCNC(=O)NC(CCC(C)C)c1c(-n2cccc2)sc2c1CCN(C)C2 (stereo unspecified),11%,.,-11%,81,-13%
CCn1cc(C(=O)N2CCN(c3cccc(C)c3C)CC2)c2cc(OC)c(OC)cc2c1=O,0%,.,?,-20,?
CNc1nc2cnc(Nc3cccc(OC)c3)cc2n1Cc1ccc(OC)c(OC)c1,.,.,.,24,.
CCc1ccccc1NC(=O)Nc1cccn(Cc2ccccc2F)c1=O,?,11µM*,.,-12,.
COc1ccc(OC)c(-c2ccnc(-n3ncc(C(=O)N(C)CCO)c3C3CC3)n2)c1,34%,.,-7%,.,-6%
COc1ccc(S(=O)(=O)NCc2cccnc2)cc1OC,25%,4%,-13%,23,i
Cc1ccc2nc(SCC(=O)N3CCOc4ccc(CN5C[C@@H](C)O[C@@H](C)C5)cc4C3)[nH]c2c1,-3%,.,-3%,.,-13%
COc1cc(-c2coc3c(C(=O)NCc4ccc(OC)c(OC)c4)cccc23)ccc1O,18µM*,.,?,-73*,16µM*
COC(=O)N/N=C/c1ccccc1OCc1ccccc1,-10%,-1%,-17%,?,-16%
SMILES,FMDV antiviral,HCV inh,Vaccinia Venus,HCMV inh,VACV mCherry inh
Oc1ccc2c(c1)oc1cc(O)ccc12,61%,?,?,?,10µM*
CC(=O)c1ccc(OCCCC(=O)N2CCN(S(=O)(=O)c3ccc(C(C)C)cc3)CC2)cc1,?,10µM*,-21%,?,-5%
C(=C\c1ccccc1)/CSc1nnc(-c2ccccn2)n1Cc1ccco1,0%,10µM*,?,-13,?
c1ccc(C[n+]2cccc3c4ccccc4ccc32)cc1,?,?,?,-94*,?
Cc1cc(S(=O)(=O)NCc2cccnc2)ccc1F,17%,9%,-9%,-9,i
CCCN1C(=O)c2ccccc2NC1c1ccc(OC)cc1O (stereo unspecified),?,11%,-14%,-91*,.
